# In the library only some 12% were active in any assay of this set; here they are far more common.
# JMJD2A Tudor inh – blocks the human JMJD2A Tudor domain. AlphaScreen JMJD2A-Tudor / H3K4me3 peptide binding. 4.4% of 390,000 active. AID 504339. O75164. Potency, µM (highest dose often 114 µM), actives largely listed as inhibitors; also: nearly all actives have a fitted effect of over 50% in size
# HP1b chromo inh – blocks HP1-beta chromodomain binding to methylated histone tails; AlphaScreen HP1-beta / biotin-H3K9me3 peptide binding; Potency, µM (titrated, usually from 114 µM), actives largely listed as inhibitors; 0.56% of 390,000 active; also: nearly all actives have a fitted effect of over 70% in size
#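 Compound inhibition of the preformed complex between 50 nM HP1-beta and 50 nM biotinylated H3K9me3 peptide was read by AlphaScreen. Buffer was PBS pH 7.4 with 0.01% Tween-20. Incubations ran 30 min at room temperature, with 10 ug/mL donor/acceptor beads.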
# BAZ2B block – blocks human BAZ2B | AlphaScreen BAZ2B-H3K14Ac peptide displacement | Potency, µM (series often up to 114 µM), usual class: inhibitors | 4.4% of 360,000 active | AID 504333; also: nearly all actives have a fitted effect of over 60% in size
#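 AlphaScreen luminescence quantifies BAZ2B engagement of H3K14Ac peptide; the protein and biotinylated peptide are both at 50 nM final, buffer PBS pH 7.4 with 0.01% Tween-20, all steps at room temperature.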
# PLK1 PBD block – blocks phosphopeptide binding to human PLK1 polo-box domain; P53350; Plk1 PBD binding of FITC phosphopeptide, fluorescence polarization; Potency, µM, actives largely listed as inhibitors; 2.8% of 360,000 active; also: series mostly up to about 57 µM; nearly all actives have a fitted effect of over 65% in size
# PI5P4Ka inh – PI5P4K alpha (human) kinase inhibition | P48426 | AID 652105 | max response, % | 1.2% of 330,000 active | PI5P4Kalpha enzyme, ADP-Glo luminescence, 60 min; hits give low values; active = max response of -50% or lower; inconclusive = between -30% and -50%; inactive = -30% or higher; also: value at the top dose of about 77 µM
#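 Reactions run in 0.038 M HEPES pH 7.4, 0.28 mM EGTA, 0.1% CHAPS and 5% DMSO, with PI5P4Kalpha, substrate, compound and 5 microM ATP final, one hour at room temperature. Readout is ADP-Glo luminescence.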
# G9a inh – inhibitors of human histone lysine methyltransferase G9a | Q96KQ7 | G9a H3K9 monomethylation, AlphaScreen, 2 h | Potency, µM (top dose mostly 102 µM), most hits filed as inhibitors | 8.8% of 350,000 active | AID 504332; also: nearly all actives have a fitted effect of over 75% in size
#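 Step 1: enzyme (final 20 nM) with compound, 15 min RT. Step 2: substrate peptide 500 nM and SAM 20 uM, 2 h RT. Step 3: anti-H3K9me1 antibody and AlphaScreen beads, 10 min, then plate read.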
# A number is an active result; 0 = inactive; ? = inconclusive; - = no result given; [ ] = another dose, or the depositor's remark. Unless noted, calls follow the shape of the dose curve; as a rule, active = well fitted curve in the direction sought with a large enough effect; inconclusive = small, poorly fitted or top-dose-only effect, or another doubt; inactive = no such curve, though single readings can be large; an effect the other way counts as inactive or inconclusive.
SMILES,JMJD2A Tudor inh,HP1b chromo inh,BAZ2B block,PLK1 PBD block,PI5P4Ka inh,G9a inh
CSc1nsc(/C=C/Nc2ccc(F)cc2F)c1C#N,?,0,?,0,0,32µM
Cc1ccc(-c2nc(CS(=O)CC(=O)O)c(C)o2)cc1 (stereo not given),0,0,0,-,-,0
COc1ccc(N2CCN(C(CNC(=O)C(=O)NCCCn3ccnc3)c3cccnc3)CC2)cc1 (stereo not given),45µM,0,-,0,0,?
O=C(CC1CC2CCC1C2)Nc1nc(-c2ccccn2)cs1 (stereo not given),0,0,44.7µM,?,0,20µM
O=C(O)CCN1C(=O)S/C(=C\c2cccnc2)C1=O,0,0,?,0,0,70.8µM
CN(C)C(CNC(=O)CCc1c[nH]c2ccccc12)c1ccccc1 (stereo not given),0,0,0,0,0,0
Cn1c(CC(=O)Nc2ccccc2)n[nH]c1=S,5µM,0,0,0,0,0
Cc1ccc(-c2csc(NC(=O)C3CC=CCC3C(=O)O)c2C(=O)OC(C)C)cc1 (stereo not given),0,0,0,?,0,0[12.7 µM]
COc1ccc2c(c1)nc(SCC(=O)c1ccc(Br)s1)n2C,56µM,0,?,?,-,40µM
CCNc1nc(NCC)nc(C(=O)Nc2ccccc2)n1,79µM,0,10µM,0,0,0[0.501 µM]
Cc1ccc(-n2ncc3c(NCCc4ccccc4)ncnc32)cc1,0,0,0,-,-,0
O=C(NC(=S)/C(=C1\CCCCCN1)[N+](=O)[O-])c1ccccc1,?,?,-,0,0,-
CCOc1ccc(NC(=O)NCc2ccccn2)cc1,0,0,0,0,0,-
CCOC(=O)C1(Cc2cccc(F)c2)CCN(Cc2nc(CC)[nH]c2C)CC1,50.1µM,0,?,0,0,39.8µM
Oc1ccc(Cl)cc1CNc1cccc2cccnc12,?,0,?,0,0,0
COC(=O)C1=C(C)N(CC(C)C)C(=O)/C1=C\c1cccs1,45µM,16µM,50µM,0,0,40µM
O=C(O)c1cccnc1Sc1ccc(Br)cc1,0,0,0,?,0,?
O=C(O)CN1C(=O)/C(=C2\C(=O)N(Cc3ccccc3Cl)c3ccccc32)SC1=S,?,0,?,27µM,0,14µM
COc1ccc(CC(=O)N2CCN(C(=O)c3ccco3)CC2)cc1,0,0,0,0,-,?
CC1(C)C2CCC1(C)C(OC(=O)C[n+]1ccccc1)C2 (stereo not given),0[11.4 µM],0,0,19µM,0,0
N#CC1=C(N)n2c(s/c(=C\c3ccco3)c2=O)=C(C#N)C1c1ccco1 (stereo not given),56.2µM,79.4µM,?,?,-69.9,?
CN(C)c1ccc(/C=C2\C(=N)N3N=C(CC(=O)N4CCCCC4)SC3=NC2=O)cc1,?,0,?,0,?,0
COc1ccc(OC)c(Nc2c3ccccc3nc3ccccc23)c1,22µM,?,50µM,0,0,0[2.33 µM]
CC(=O)Nc1ccc(S(=O)(=O)N(Cc2cccnc2)Cc2cc3ccccc3[nH]c2=O)cc1,0,0,0,0,0,0
CN1Cc2c(N3CCOCC3)nc3sc(C(=O)c4ccccc4)c(N)c3c2CC1(C)C,44.7µM,0,?,0,0,50.1µM
SMILES,JMJD2A Tudor inh,HP1b chromo inh,BAZ2B block,PLK1 PBD block,PI5P4Ka inh,G9a inh
Clc1ccc(SCCCCN2CCOCC2)cc1,5.6µM,40µM,32µM,0,0,4µM
COC(=O)C1=C(C)NC(C)=C([N+](=O)[O-])[C@@H]1c1ccccc1C(F)(F)F,-,-,-,-,-,0
Cc1ccc(NC(=O)Cc2c(C(=O)O)c(C)cn2C)cc1Cl,0,0,0,-,-,0
COc1ccc(CNC(=O)CNC(=O)CNS(=O)(=O)c2ccc(C)c(C)c2)cc1,0,0,0,0,0,0
CCOC(=O)Cc1csc(NC(=O)c2ccncc2)n1,0,0,0,0,0,0[12.7 µM]
O=C(O)COc1ccc(/C=C2\SC(=Nc3ccccc3)N(c3ccccc3)C2=O)cc1,0,0,0,0,0,0
COC(=O)/C(=C/Nc1ccc(O)cc1)[N+](=O)[O-],?,0,0,0,0,2µM
CCN(C(=O)COC(=O)c1cc(Cl)ccc1OC)c1c(N)n(Cc2ccccc2)c(=O)[nH]c1=O,0,0,0,0,0,0[12.7 µM]
CC[n+]1c(/C=C/N(C)c2ccccc2)oc2ccc(F)cc21,79µM,0,0,?,0,8.9µM

# Screens from PubChem BioAssay.
